We go through 29 compounds from PubChem BioAssay (NCATS).

Assay [1] has as its target Rap guanine nucleotide exchange factor 3 (Homo sapiens) (UniProt O95398). The assay can be described thus: Confirmatory qHTS for antagonist of cAMP-regulated guanine nucleotide exchange factor 3 (EPAC1) (AID 1645880). Also: nearly all actives have a fitted effect of over 55% in size. Also: potency is read from the fitted curve at half-maximal effect.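 As to activity, negative = inhibition: plate controls were DMSO only for no effect and full effect of the ATA control for full effect.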 To be noted: EPAC1 Rap1B-BODIPY-GDP exchange, fluorescence; activity, negative = inhibition: at 115 µM (top of the series). The method, boiled down:
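Nucleotide exchange uses 100 nM EPAC1, 250 nM RAP1B-BODIPY-GDP and 50 uM GDP, with compounds in a concentration-titration series. After 5 min at room temperature, fluorescence (480 nm ex/540 nm em) is read every 5 min for 30 min. Data are normalized to control ATA and DMSO.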
Background: In qHTS, concentration-response curves come from the screen itself.

The target is the same in assay [2]. Description: Confirmatory qHTS for agonist of cAMP-regulated guanine nucleotide exchange factor 3 (EPAC1) (AID 1645881). Also: nearly all actives have a fitted effect of over 75% in size. Also: potency is read from the fitted curve at half-maximal effect.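 As to activation: EPAC1 catalysed release of BODIPY-GDP from Rap1B seen as fluorescence loss; 100% = effect of cAMP agonist control.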
In assay [3] the target is Rap guanine nucleotide exchange factor 4 (Homo sapiens) (UniProt Q8WZA2). The assay can be described thus: Confirmatory qHTS for antagonist of cAMP-regulated guanine nucleotide exchange factor 4 (EPAC2) (AID 1645885). Also: nearly all actives have a fitted effect of over 25% in size. Also: potency is read from the fitted curve at half-maximal effect. As to activity change, negative = inhibition: % is scaled to controls: 0 for no effect and ±100 for the full control effect.
Sequence of Rap guanine nucleotide exchange factor 4 (Homo sapiens) (Q8WZA2 whole entry, looked up): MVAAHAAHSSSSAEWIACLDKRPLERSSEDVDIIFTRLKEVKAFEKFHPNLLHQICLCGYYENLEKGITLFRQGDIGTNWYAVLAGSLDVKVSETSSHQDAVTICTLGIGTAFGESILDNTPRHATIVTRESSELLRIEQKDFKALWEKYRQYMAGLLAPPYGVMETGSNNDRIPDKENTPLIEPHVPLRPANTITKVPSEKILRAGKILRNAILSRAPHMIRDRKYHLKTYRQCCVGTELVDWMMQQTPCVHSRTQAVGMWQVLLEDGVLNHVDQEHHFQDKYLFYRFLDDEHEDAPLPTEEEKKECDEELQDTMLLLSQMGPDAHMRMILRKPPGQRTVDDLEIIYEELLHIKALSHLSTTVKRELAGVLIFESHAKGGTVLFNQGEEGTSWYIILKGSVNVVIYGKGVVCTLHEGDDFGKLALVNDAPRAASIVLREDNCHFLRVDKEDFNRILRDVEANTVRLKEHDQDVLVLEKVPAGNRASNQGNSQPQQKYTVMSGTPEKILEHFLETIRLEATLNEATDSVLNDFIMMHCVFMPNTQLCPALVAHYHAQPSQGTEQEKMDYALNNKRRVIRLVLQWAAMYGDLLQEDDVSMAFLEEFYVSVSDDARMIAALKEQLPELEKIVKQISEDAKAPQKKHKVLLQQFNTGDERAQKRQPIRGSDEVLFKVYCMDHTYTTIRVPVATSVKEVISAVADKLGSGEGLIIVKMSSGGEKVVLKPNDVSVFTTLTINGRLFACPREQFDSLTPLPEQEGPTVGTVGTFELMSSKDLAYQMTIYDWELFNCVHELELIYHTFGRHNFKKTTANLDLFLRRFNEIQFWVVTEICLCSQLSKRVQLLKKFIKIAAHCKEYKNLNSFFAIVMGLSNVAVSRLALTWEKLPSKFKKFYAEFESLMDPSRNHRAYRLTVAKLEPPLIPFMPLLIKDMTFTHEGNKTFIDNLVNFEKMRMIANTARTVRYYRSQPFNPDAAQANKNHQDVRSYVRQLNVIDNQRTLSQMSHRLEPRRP
In assay [4] the target is Rap guanine nucleotide exchange factor 3 (Homo sapiens) (UniProt O95398). The assay can be described thus: Counterscreen qHTS for antagonist of cAMP-regulated guanine nucleotide exchange factor 3 (EPAC1) (AID 1645888).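 Also: fluorescence loss as bound BODIPY-GDP is released from Rap1B; % of control where 0% means no effect.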 The method, boiled down:
(§1)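 Measured: fluorescence of BODIPY-GDP bound to Rap1B, which falls as exchange proceeds. Conditions include 50 uM competing GDP, 5 and 30 min reads, and a later cAMP challenge for antagonist detection.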
(In general: Counterscreens check selectivity or assay interference.)

The target is the same in assay [5]. Description: Counterscreen qHTS for agonist of cAMP-regulated guanine nucleotide exchange factor 3 (EPAC1) (AID 1645889). Also: nearly all actives have a fitted effect of over 40% in size. Also: potency is read from the fitted curve at half-maximal effect. As to activation: % of control where 0% means no effect. The method, boiled down:
as §1

Inconclusive results are not listed. A number with no mark means an inactive call. Activity calls are given as the source filed them. Calls follow the shape of the dose curve; as a rule, active = well fitted curve in the direction sought with a large enough effect; inconclusive = small, poorly fitted or top-dose-only effect, or another doubt; inactive = no such curve, though single readings can be large; an effect the other way counts as inactive or inconclusive.

Sequence of Rap guanine nucleotide exchange factor 3 (Homo sapiens) (O95398 whole entry, looked up): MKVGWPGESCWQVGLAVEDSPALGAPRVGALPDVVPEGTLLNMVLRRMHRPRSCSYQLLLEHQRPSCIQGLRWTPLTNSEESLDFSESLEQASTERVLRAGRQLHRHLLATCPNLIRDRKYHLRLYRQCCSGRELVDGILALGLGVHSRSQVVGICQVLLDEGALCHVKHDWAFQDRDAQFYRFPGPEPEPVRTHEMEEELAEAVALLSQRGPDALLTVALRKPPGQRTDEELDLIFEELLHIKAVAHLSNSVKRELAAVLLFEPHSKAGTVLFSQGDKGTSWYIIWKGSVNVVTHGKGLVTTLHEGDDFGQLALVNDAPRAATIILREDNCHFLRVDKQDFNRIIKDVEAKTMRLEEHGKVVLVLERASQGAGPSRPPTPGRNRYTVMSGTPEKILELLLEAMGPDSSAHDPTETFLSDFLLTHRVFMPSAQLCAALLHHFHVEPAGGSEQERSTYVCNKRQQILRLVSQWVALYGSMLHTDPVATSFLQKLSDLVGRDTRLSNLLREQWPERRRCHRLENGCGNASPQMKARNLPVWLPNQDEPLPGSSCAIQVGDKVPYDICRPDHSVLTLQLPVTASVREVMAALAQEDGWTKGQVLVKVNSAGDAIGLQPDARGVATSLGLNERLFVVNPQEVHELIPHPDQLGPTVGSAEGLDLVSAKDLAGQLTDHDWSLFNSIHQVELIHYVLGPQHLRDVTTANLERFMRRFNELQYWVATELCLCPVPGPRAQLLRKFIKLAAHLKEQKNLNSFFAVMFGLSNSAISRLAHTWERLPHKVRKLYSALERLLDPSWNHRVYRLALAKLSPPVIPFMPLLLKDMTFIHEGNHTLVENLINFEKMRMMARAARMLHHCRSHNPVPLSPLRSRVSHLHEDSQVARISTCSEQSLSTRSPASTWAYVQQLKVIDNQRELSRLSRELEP

For `O=C1/C(=C\c2cccc(O)c2O)SC(=S)N1Cc1ccccc1`, the Potency in assay [1] was 75.7 µM (active). For the same compound, the Potency result in assay [2], in assay [3] and in assay [4] was “inactive” in each case.
Turning to `COc1cc2c(cc1OC)C(c1cccc(Cl)c1)CC(=O)N2` (centres undefined), the Potency entry in assay [1], in assay [2], in assay [3] and in assay [4] was “inactive” each time.
On to `c1ccc(NN(Cc2ccccn2)c2ccccc2)cc1`, for which the Potency entry in assay [1], in assay [2], in assay [3] and in assay [4] was “inactive” throughout.
With `CC(=O)c1cccc(NC2c3ccccc3C(=O)N2Cc2ccc3c(c2)OCO3)c1` (centres undefined), the Potency result in assay [1], in assay [2], in assay [3] and in assay [4] was “inactive” each time.
On to `Cc1cccc(CNC(=O)c2ccc(-c3nc(CS(=O)(=O)c4ccccc4)c(C)o3)cc2)c1`, for which the Potency result in assay [1], in assay [2], in assay [3] and in assay [4] was “inactive” each time.
Regarding `Cc1cccc(Cn2c(-c3cccs3)nc3ccccc32)c1`, the Potency entry in assay [1], in assay [2], in assay [3] and in assay [4] was “inactive” throughout.
As for `O=S(=O)(Nc1ccccc1N1CCCCC1)c1ccccc1`, the Potency entry in assay [1], in assay [2], in assay [3] and in assay [4] was “inactive” each time.
Turning to `COc1ccccc1CN(C)CC(=O)Nc1ccc(Cl)cc1F`, the Potency entry in assay [1], in assay [2], in assay [3] and in assay [4] was “inactive” each time.
Regarding `COCCOC(=O)c1c(-c2ccccc2)c(-c2ccccc2)nn(C)c1=O`, the Potency entry in assay [1], in assay [2], in assay [3] and in assay [4] was “inactive” each time.
As for `Cc1ccc(C)c(Oc2nnnn2-c2ccccc2)c1`, the Potency entry in assay [1], in assay [2], in assay [3], in assay [4] and in assay [5] was “inactive” each time.
For `CCCCCCn1c(=O)[nH]c2nc3cc(N)c(C)cc3nc2c1=O`, the Potency entry in assay [1], in assay [3] and in assay [4] was “inactive” throughout. Moreover, in assay [2], the Potency is 112 µM (active).
Consider `CC(=O)C1=CCC(c2cccc(Cl)c2)N(S(=O)(=O)c2ccc(C)cc2)C1` (centres undefined), for which the Potency entry in assay [1], in assay [2], in assay [3], in assay [4] and in assay [5] was “inactive” throughout.
With `CCOc1ccc(NC(=O)CSc2nc(-c3cccc(Cl)c3)nc3c2Cc2c(CO)cnc(C)c2O3)cc1`, the Potency result in assay [1], in assay [2], in assay [3] and in assay [4] was “inactive” throughout.
For `COc1ccc(Cn2c(=O)cc(C)[nH]c2=S)cc1`, the Potency entry in assay [1], in assay [2] and in assay [3] was “inactive” each time. Further, the activity change, negative = inhibition in assay [4] was -27% [at 30.8 µM]. Also, the activation in assay [5] is -6.93% [at 30.8 µM].
On to `CCC(=O)N1CCc2cc(CNC(=O)c3ccccc3C)ccc21`, for which the Potency result in assay [1], in assay [2], in assay [3], in assay [4] and in assay [5] was “inactive” throughout.
Take `CCOc1cc(-c2ccc(OC(=O)c3ccc(OC)cc3)c(OC)c2)cc(=O)c2c(C)oc(C)c12`: the Potency in assay [1] was 75.7 µM (active). For the same compound, the Potency entry in assay [2], in assay [3] and in assay [4] was “inactive” throughout.
With `C=CCN1C(=O)/C(=C/C=C2/N(CC)c3ccc(S(=O)(=O)N(C)C)cc3N2CC)SC1=S`, the Potency entry in assay [1], in assay [2] and in assay [3] was “inactive” each time. For the same compound, the activity change, negative = inhibition in assay [4] was -11.8% [at 30.8 µM]. Also, the activation in assay [5] is 14.5% [at 30.8 µM].
As for `Cc1cc(C)c(S(=O)(=O)N(C)c2ccccc2)c(C)c1`, the Potency entry in assay [1], in assay [2], in assay [4] and in assay [5] was “inactive” in each case. In assay [3], the Potency is 23.9 µM (active).
With `CC(C)COc1ccc(C(=O)Nc2cc(-c3ccccc3)no2)cc1`, the Potency result in assay [1], in assay [2], in assay [3], in assay [4] and in assay [5] was “inactive” in each case.
Take `CCN(C(=O)c1sc2cc(OC)ccc2c1Cl)c1ccccc1`: the Potency entry in assay [1], in assay [2], in assay [3] and in assay [4] was “inactive” throughout.
`COc1ccc(N=Nc2nc3ccc(Br)cc3n2C)cc1`: the Potency result in assay [1], in assay [2], in assay [3] and in assay [4] was “inactive” in each case. Besides, the Potency in assay [5] is 50.1 µM (active).
Turning to `Cc1ccc(-c2noc(-c3nnn(CC(=O)Nc4cc(Cl)ccc4C)c3N)n2)cc1`, the Potency result in assay [1], in assay [2] and in assay [4] was “inactive” throughout. Further, the outcome in assay [3] is “inactive [at 12.7 µM]”.
With `COC(=O)c1c(SC)nc2ccccc2c1OCc1ccccc1Cl`, the Potency result in assay [1], in assay [2], in assay [3], in assay [4] and in assay [5] was “inactive” throughout.
On to `Cc1nc2c(C(=O)NCCc3ccccc3)c[nH]n2c(=O)c1Cc1ccc(F)cc1Cl`, for which the Potency in assay [1] is 84.9 µM (active). The Potency entry in assay [2], in assay [3] and in assay [4] was “inactive” in each case.
Consider `COc1cc(CN2C(=O)C(C)ON=C2c2ccccc2F)cc(OC)c1` (centres undefined), for which the Potency entry in assay [1], in assay [2], in assay [3], in assay [4] and in assay [5] was “inactive” each time.
Consider `COc1cc2c(cc1NC(=O)C(C)Oc1ccc(Cl)cc1Cl)oc1ccccc12` (centres undefined), for which the Potency result in assay [1], in assay [2], in assay [3] and in assay [4] was “inactive” each time.
Turning to `CC(=O)Nc1ccc(/C(C)=N/NC(=O)c2ccc(COc3ccccc3Cl)o2)cc1`, the Potency result in assay [1], in assay [2] and in assay [3] was “inactive” each time. Also, the activity change, negative = inhibition in assay [4] is 0.248% [at 30.8 µM]. Also, the activation in assay [5] was 15.7% [at 30.8 µM].
As for `CCCc1nn2c(=O)cc(COC(=O)c3ccc(NC(=O)COc4ccccc4F)cc3)nc2s1`, the Potency entry in assay [1], in assay [2], in assay [3], in assay [4] and in assay [5] was “inactive” throughout.
Take `COc1ccc2c(Cl)c(C(=O)N/N=C3\CCCC(=O)C3)sc2c1`: the Potency result in assay [1], in assay [2] and in assay [4] was “inactive” each time. In addition, the values for the Potency in assay [3] and in assay [5] were 30.1 µM (active) and 39.8 µM (active), respectively.
